PubChem BioAssay (NCATS)
Records with an inconclusive call do not appear. Calls of active or inactive are those of the source. The call rests on the fitted dose curve; in most records, active means well fitted inhibition curve with a large enough effect; inconclusive means small, poorly fitted or top-dose-only effect; inactive means flat fitted curve, though single readings scatter.

Experiments:
Test in all cases: qHTS profiling for inhibitors of Plasmodium falciparum proliferation (AID 504749); further: nearly all actives have a fitted effect of over 60% in size
Conditions in all cases: P. falciparum in erythrocytes, SYBR Green DNA, 72 h; series mostly up to 28.7 µM
CP252 = test system: CP252
Summary of the method: (§1)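 In a 72 h erythrocytic culture (37 C, humidified, 5% CO2) at 2.5% hematocrit and 0.3% starting parasitemia, compounds were tested; SYBR Green I in detergent lysis buffer stained parasite DNA overnight.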

CP256 = test system: CP256
Summary of the method: as §1

CP260 = test system: CP260
Summary of the method: as §1

CP262 = test system: CP262
Summary of the method: as §1

CP265 = test system: CP265
Summary of the method: as §1

CP266 = test system: CP266
Summary of the method: as §1

CP268 = test system: CP268
Summary of the method: as §1

CP269 = test system: CP269
Summary of the method: as §1

CP286 = test system: CP286
Summary of the method: as §1

CP291 = test system: CP291
Summary of the method: as §1

CP297 = test system: CP297
Summary of the method: as §1

CP305 = test system: CP305
Summary of the method: as §1

CP315 = test system: CP315
Summary of the method: as §1

CP325 = test system: CP325
Summary of the method: as §1

CP329 = test system: CP329
Summary of the method: as §1

CP335 = test system: CP335
Summary of the method: as §1

DFO2036 = test system: DFO2036
Summary of the method: as §1

DIV14 = test system: DIV14
Summary of the method: as §1

DIV17 = test system: DIV17
Summary of the method: as §1

DIV30 = test system: DIV30
Summary of the method: as §1

Dd2 = test system: Dd2
Summary of the method: as §1

ECU = test system: ECU
Summary of the method: as §1

FAB9 = test system: FAB9
Summary of the method: as §1

HB3 = test system: HB3
Summary of the method: as §1

ICS = test system: ICS
Summary of the method: as §1

JCK = test system: JCK
Summary of the method: as §1

N140 = test system: N140
Summary of the method: as §1

P93_24 = test system: P93_24
Summary of the method: as §1

P94_40 = test system: P94_40
Summary of the method: as §1

PAD = test system: PAD
Summary of the method: as §1

PC15 = test system: PC15
Summary of the method: as §1

PC26 = test system: PC26
Summary of the method: as §1

PC49 = test system: PC49
Summary of the method: as §1

SC27B = test system: SC27B
Summary of the method: as §1

TAB109 = test system: TAB109
Summary of the method: as §1

TAB113 = test system: TAB113
Summary of the method: as §1

TAB165 = test system: TAB165
Summary of the method: as §1

W2 = test system: W2
Summary of the method: as §1

Measured: Potency

COc1cccc2c1C(=O)c1c(O)c3c(c(O)c1C2=O)C[C@](O)(C(=O)CO)C[C@@H]3O[C@H]1C[C@H](N)[C@@H](O)[C@H](C)O1
inactive: all assays above
